Rows were chosen to be rich in hits. Some 3.5% of all compounds tested hit in one or more screens of this group.
Vc quorum ag: induces V. cholerae light production without autoinducers; 350,000 tested, 0.16% active; activation, % at 18.7 µM; V. cholerae BH1578 lux reporter, luminescence, 6 h; in the data active means activation mostly above about 9.7%, no sharp cut-off; inconclusive means no clear call, values can overlap the other calls; inactive means mostly below about 3.7%
Anthrax LF inh2: anthrax lethal factor protease inhibition. multiplex microsphere protease cleavage assay, LF. P15917. 360,000 tested, 0.12% active. inhibition, % at 10 µM; further: plate controls were buffer without enzyme for full effect and enzyme alone for no effect
BoNT-A LC inh2: BoNT A light chain protease inhibition. inhibition, % at 10 µM. 360,000 tested, 0.17% active. multiplex microsphere protease substrate cleavage, flow cytometry. AID 588499; further: plate controls were buffer without enzyme for full effect and enzyme alone for no effect
Autofluor counter: counter-screen for toxin protease inhibitors: compound fluorescence; compound autofluorescence counterscreen, microsphere flow cytometry; hits give high values; fluorescence intensity (no concentration beside the values); 360,000 tested, 3.1% active; in the data active means fluorescence intensity above about 16000; inconclusive means no clear call, values can overlap the other calls
BoNT F protease: inhibitors of Botulinum neurotoxin F light chain protease. Multiplex microsphere protease cleavage assay, flow cytometry. inhibition, % at 10 µM. 360,000 tested, 0.22% active; in the data active means inhibition above about 35%, passing the limit was not always enough; inconclusive means no clear call, values can overlap the other calls; further: plate controls were buffer without enzyme for full effect and enzyme alone for no effect
Numbers without * were called inactive; i = inactive; ? = inconclusive; nt = not tested or not shown. Unless noted, no stated cut-off is given here; in the data, active means inhibition above about 30%; inconclusive means no clear call, values can overlap the other calls; inactive means below that.

SMILES | Vc quorum ag | Anthrax LF inh2 | BoNT-A LC inh2 | Autofluor counter | BoNT F protease
COc1ccc2c(c1)CC(C)C/C2=N\NC(=O)c1ccco1 (configuration not stated) | -0.8 | -5.0 | 0.9 | 4381 | -3.1
CC(/C=N/NC(=O)c1cccnc1)=C\c1ccccc1 | -0.3 | -1.3 | -0.6 | 2218 | -0.5
O=C(c1ccccc1)c1c2c(cc3sc4ccccc4[n+]13)-c1cccc3cccc-2c13 | -0.6 | 1.5 | 73.3* | 6966 | -15.9
COCCNC(=O)CN1CCC(NC(=O)Nc2ccc(C(F)(F)F)cc2)CC1 | i | -2.9 | -1.0 | 23251* | -5.1
C/C(=N\NC(=O)c1ccc(Cl)c(Cl)c1)c1ccccn1 | -1.0 | -3.5 | 11.1 | 3592 | 37.4*
C/C=C/c1cnc2c(c1)C(=O)N([C@H](C)CO)C[C@@H](C)[C@@H](CN(C)C(=O)NC1CCCC1)O2 | -0.3 | -7.2 | 0.1 | 3800 | 4.5
CCCN1CCc2c(sc3nc(SCC)n(-c4ccc(OC)cc4)c(=O)c23)C1 | i | 28.9 | 40.3* | 4205 | 11.3
CCN(C(=O)COC(=O)c1cncc(Br)c1)C1CCS(=O)(=O)C1 (configuration not stated) | -0.3 | -5.1 | 0.1 | 4111 | 3.9
CCCC(C)n1[nH]c(=O)c2c1NC(=O)CSC2c1ccccc1 (configuration not stated) | -0.3 | -3.5 | -0.3 | 4576 | 5.1
Cc1ccc2c(c1)[C@@H]1CN(C)CC[C@@H]1N2C(=O)Nc1cccc(C(F)(F)F)c1 | -1.4 | -2.9 | -3.3 | 23738* | -5.4
CCCOc1ccccc1/C=C(\C#N)C(=O)Nc1cccnc1 | -0.5 | -8.9 | ? | 4318 | ?
NC(=O)COC(=O)c1ccccc1Oc1ccccc1 | -0.1 | -5.6 | 0.6 | 4182 | 3.8
COC(=O)c1ccc(Oc2nc(Nc3ccc(C)c(C)c3)nc(N(C)C)n2)cc1 | i | -4.2 | -3.2 | 24525* | -7.2
CN(C)Cc1nnnn1-c1ccccc1 | i | -4.7 | 0.1 | 4478 | -4.8
CC(C)Oc1cc(F)ccc1-c1cc(C(=O)NCc2cccnc2)[nH]n1 | i | 0.9 | -0.6 | 3933 | 2.4
O=C(O)c1ccccc1Sc1ncnc2sc3c(c12)CCC3 | -1.1 | -0.4 | 0.2 | 3846 | 2.2
Cc1nc2ccccc2n1CCc1nc2c3ccccc3nc(=S)n2[nH]1 | -1.4 | -0.5 | ? | 23484* | -4.5
O=[N+]([O-])c1ccc(/C=C/C2=NN(c3ccccc3)C(c3ccco3)C2)cc1 (configuration not stated) | -0.1 | 39.8* | 56.7* | 34435* | 66.3*
CCOCCOC(=O)CCSc1n[nH]c(=O)[nH]c1=O | -1.5 | 0.5 | -0.2 | 5143 | 0.6
CC(=O)Nc1ccc(N2C(C(C)=O)=NN(c3ccccc3)C2c2cccs2)cc1 (configuration not stated) | i | 1.0 | -0.9 | 19872* | -0.4
CCc1ccccc1NC(=O)c1cc2ncc(Br)cn2n1 | -2.0 | -1.3 | ? | 21333* | 6.6
CCOC(=O)C1CCN(Cc2c(O)ccc3ccccc23)CC1 | i | -0.6 | ? | 19910* | 0.6
COc1ccccc1CNC(=O)COC(=O)c1cnc(C)cn1 | -3.1 | -6.8 | 0.7 | 3440 | -6.7
CCOC(=O)c1c(NC(C)=O)sc2c(O)cccc12 | -11.1 | 0.0 | -5.1 | 21384* | -6.1
Fc1ccc(-c2ccnc3nc(N4CCOCC4)nn23)cc1 | -4.6 | -1.3 | -0.8 | 23704* | -2.7
SMILES | Vc quorum ag | Anthrax LF inh2 | BoNT-A LC inh2 | Autofluor counter | BoNT F protease
COc1cc(CC(NC(C)=O)C(=O)NC2CCN(C(=O)Nc3ccccc3C)CC2)cc(OC)c1 (configuration not stated) | i | -12.1 | -0.6 | 3622 | 15.0
COc1cc(-c2nnc(COc3ccc4ccccc4c3)o2)cc(OC)c1OC | i | -0.8 | 1.8 | 22472* | 2.4
Cc1ccc(C)c(C(=O)COC(=O)c2ccccc2N2C(=O)C3C4CCC(C4)C3C2=O)c1 (configuration not stated) | i | -0.9 | ? | 20251* | -0.5
O=C1NC[C@H](Cc2ccccc2)N(C[C@@H]2CCCN2C[C@H](Cc2ccccc2)N2C[C@H](Cc3ccc(O)cc3)N(CCc3ccccc3)C(=O)C2=O)C1=O | nt | 0.3 | -0.7 | 6505 | -0.7
CC(C)(C)c1ccc(NC(=O)CSc2n[nH]c(=O)n2C2CC2)cc1 | -0.6 | -1.1 | 0.8 | 3961 | -0.8
Nn1c(COc2ccccc2)nnc1SC(F)F | -0.1 | -2.8 | -0.3 | 23749* | -2.2
CCC(C)Sc1cc(-c2nc3cc(C)ccn3c2NC2CCCCC2)ccc1OC (configuration not stated) | -0.4 | -12.2 | -4.0 | 23753* | 1.9
COc1cc2c(cc1OC)C(O)C(O)(CO)C(C(=O)O)C2c1cc(OC)c(OC)c(OC)c1 (configuration not stated) | -1.7 | 1.6 | 0.1 | 3335 | -5.8
CCCn1nc(NC(=O)CC)c2cc3cccc(C)c3nc21 | -0.5 | 13.0 | 4.6 | 2886 | 14.9
Cc1cc(C(=O)N2CCN(S(C)(=O)=O)CC2)sc1-c1ccccc1 | 0.2 | -1.2 | 0.5 | 9585 | 3.2
Cc1c(-c2nc(N)nc(Nc3ccccc3F)n2)oc2ccccc12 | 7.1 | -4.0 | -2.6 | 24893* | -3.0
O=C(c1ccc(Br)cc1)C1CCc2occc2C1=O (configuration not stated) | 2.9 | 0.5 | 1.0 | 22206* | 3.1
COc1ccc(C2CC(=O)N3CN(Cc4ccco4)CSC3=C2C#N)cc1 (configuration not stated) | i | 1.0 | ? | 20177* | 1.5
CCCSc1nc2cc(OC)c(OC)cc2c(=N)n1CCCN1CCOCC1 | -0.3 | 1.4 | -0.7 | 4096 | 1.9
CCOC(=O)CC(=O)CSCC(=O)Nc1ccc(C)cc1 | -4.9 | -0.1 | 1.9 | 22826* | -0.4
COc1ccc(S(=O)(=O)Nc2cc(C)on2)cc1 | -6.2 | -5.0 | -3.9 | 3833 | -5.1
C=CCOc1ccc(Br)cc1CNCCCN1CCOCC1 | -0.7 | -1.7 | -0.1 | 2138 | -11.8
COc1ccc(CCN(C)C(=O)c2cc(S(=O)(=O)N3CCCCC3)ccc2Cl)cc1OC | -10.0 | -2.7 | 2.4 | 5936 | -3.1
COc1cc(C(=O)CSc2nnc(-c3ccc(O)cc3)n2CC2CCCO2)ccc1NC(C)=O (configuration not stated) | -0.4 | -0.5 | -0.8 | 12819 | -10.3
Cc1oc2ccccc2c1-c1cn2c(n1)SCC2 | -1.8 | -5.0 | ? | 23992* | -5.0
CC(Sc1ncccn1)C(=O)NC1CCCC1 (configuration not stated) | -1.3 | -5.4 | -0.5 | 3994 | -1.3
O=C(Cc1ccccc1)Nc1ccccc1C(=O)NCC1CCCO1 (configuration not stated) | 7.7 | 6.4 | 0.3 | ? | 8.8
Cc1ccc(F)c(S(=O)(=O)NC(=O)C2(C)CCN2C(=O)c2ccc(C3CCCCC3)cc2)c1 (configuration not stated) | 0.2 | 5.3 | 0.1 | 3568 | 1.9
COc1ccc(S(=O)(=O)N2CCN(CC(=O)Nc3cc(OC)cc(OC)c3)CC2)cc1 | 2.2 | 0.3 | 0.1 | 2667 | 6.8
COC(=O)Cc1c(C)c2ccc(OC(C)C)cc2oc1=O | i | 0.9 | 0.3 | 4642 | -2.9

High-throughput results as filed in PubChem BioAssay.
